Experimental data: PubChem BioAssay (NCI)
The panel holds about 83,000 compounds, 20% with a hit somewhere; the sample as a whole holds those more often.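 A percent growth of 40 corresponds to 60% growth inhibition; 0 means no net growth; -100 means all cells died. Active threshold: below 10.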 The source made the active and inactive calls.

Legend:
Experiment in all cases: NCI-60 one-dose screen, 48 h (100 = growth as untreated, 0 = no growth, -100 = all killed)
Conditions in all cases: 10 µM unless noted
HCT-15 colon = system: HCT-15 colon
HT29 colon = system: HT29 colon
SNB-75 CNS = system: SNB-75 CNS
SNB-19 CNS = system: SNB-19 CNS
U251 CNS = system: U251 CNS
PC-3 prostate = system: PC-3 prostate
SK-MEL-5 melanoma = system: SK-MEL-5 melanoma
UACC-62 melanoma = system: UACC-62 melanoma
LOX IMVI melanoma = system: LOX IMVI melanoma
SK-MEL-28 melanoma = system: SK-MEL-28 melanoma
SK-MEL-2 melanoma = system: SK-MEL-2 melanoma
EKVX NSCLC = system: EKVX NSCLC
SN12C renal = system: SN12C renal
UO-31 renal = system: UO-31 renal
TK-10 renal = system: TK-10 renal
ACHN renal = system: ACHN renal
CAKI-1 renal = system: CAKI-1 renal
A498 renal = system: A498 renal
CCRF-CEM leukemia = system: CCRF-CEM leukemia
MOLT-4 leukemia = system: MOLT-4 leukemia

Row | SMILES | growth (HCT-15 colon) | growth (HT29 colon) | growth (SNB-75 CNS) | growth (SNB-19 CNS) | growth (U251 CNS) | growth (PC-3 prostate) | growth (SK-MEL-5 melanoma) | growth (UACC-62 melanoma) | growth (LOX IMVI melanoma) | growth (SK-MEL-28 melanoma) | growth (SK-MEL-2 melanoma) | growth (EKVX NSCLC) | growth (SN12C renal) | growth (UO-31 renal) | growth (TK-10 renal) | growth (ACHN renal) | growth (CAKI-1 renal) | growth (A498 renal) | growth (CCRF-CEM leukemia) | growth (MOLT-4 leukemia)
1 | Cn1cc(-c2nonc2-c2c[nH]c3ccc(Br)cc23)c2cc(Br)ccc21 | 28.2% (inactive) | 20.6% (inactive) | -11.2% (active) | 42.8% (inactive) | 42.9% (inactive) | 43.4% (inactive) | 70.3% (inactive) | 53.9% (inactive) | 24.8% (inactive) | 59.4% (inactive) | 73.9% (inactive) | 33.5% (inactive) | 66.9% (inactive) | 24.4% (inactive) | 39.6% (inactive) | 14.3% (inactive) | 24% (inactive) | 28% (inactive) | 34.4% (inactive) | 25.1% (inactive)
2 | CN([O-])c1nc(N(C)[O-])nc(N2CCOCC2)n1.CN([O-])c1nc(N(C)[OH2+])nc(N2CCOCC2)n1.[Fe+3] | 104% [100 µM] (inactive) | 102% [100 µM] (inactive) | 96.1% [100 µM] (inactive) | 108% [100 µM] (inactive) | 38.7% [100 µM] (inactive) | 65.9% [100 µM] (inactive) | 95.5% [100 µM] (inactive) | 81.6% [100 µM] (inactive) | 38.9% [100 µM] (inactive) | -26.4% [100 µM] (active) | 84.9% [100 µM] (inactive) | 14.5% [100 µM] (inactive) | 99.9% [100 µM] (inactive) | 72.3% [100 µM] (inactive) | 110% [100 µM] (inactive) | 82.8% [100 µM] (inactive) | 85.8% [100 µM] (inactive) | 109% [100 µM] (inactive) | 11.7% [100 µM] (inactive) | 30.3% [100 µM] (inactive)
3 | CC(C)(C)n1cc(-c2ccnc(NCCNS(=O)(=O)c3cccc4ccccc34)c2)c(-c2cccc(F)c2)n1 | -37.2% (active) | -29.6% (active) | -17.6% (active) | 27.5% (inactive) | -18.7% (active) | 4.9% (active) | -97.1% (active) | 8% (active) | -86.8% (active) | -2.58% (active) | -35.3% (active) | 8.04% (active) | -88.4% (active) | -38.2% (active) | -80% (active) | -58.5% (active) | -54.7% (active) | -73.1% (active) | 11% (inactive) | -15.5% (active)
4 | C=C(C)[C@@H]1CC[C@]2(C)[C@H](CC=C3[C@@H]4[C@H](C)[C@@H](C)CC[C@]4(CO)CC[C@]32C)[C@@]1(C)CCCN | -39.1% (active) | -44.5% (active) | 18.5% (inactive) | 72.3% (inactive) | -74.3% (active) | 11% (inactive) | 67.1% (inactive) | 79.4% (inactive) | -99% (active) | -35.3% (active) | -24.7% (active) | 74.1% (inactive) | -4.38% (active) | 34.1% (inactive) | -68.3% (active) | 63.4% (inactive) | 22.4% (inactive) | 72.5% (inactive) | 0.722% (active) | -10.6% (active)
5 | Nc1nc(=S)c2ncn(C3OC(COP(=O)(O)O)C(O)C3O)c2[nH]1 (stereo not given) | 9.49% (active) | 7.19% (active) | 47.8% (inactive) | 96.1% (inactive) | 47.3% (inactive) | 29.1% (inactive) | 69.5% (inactive) | 14% (inactive) | 3.07% (active) | 73.5% (inactive) | 14.9% (inactive) | 31.8% (inactive) | 29.8% (inactive) | 25.1% (inactive) | 8.92% (active) | 20% (inactive) | 16.8% (inactive) | 37.8% (inactive) | 15.5% (inactive) | 12.7% (inactive)
6 | COc1cc2c(c(OC)c1OC)CCC(c1cccc(C(=O)Nc3cccc(Br)c3)c1)O2 (stereo not given) | 67% (inactive) | 58.1% (inactive) | 69% (inactive) | 81.6% (inactive) | 71.5% (inactive) | 49.1% (inactive) | 55.6% (inactive) | 52.8% (inactive) | 74% (inactive) | 87.9% (inactive) | 76.8% (inactive) | 50.4% (inactive) | 55.9% (inactive) | 54.7% (inactive) | 78.7% (inactive) | 84.3% (inactive) | 57.8% (inactive) | 28.8% (inactive) | 69% (inactive) | 49.4% (inactive)
7 | Cc1ccccc1NC(=O)c1sc2nc(C)c(C(=O)/C=C/c3ccccc3)cc2c1N | -1.44% (active) | -5.48% (active) | -7.36% (active) | 2.8% (active) | -35% (active) | 29% (inactive) | 17.7% (inactive) | 7.17% (active) | -85.9% (active) | 42% (inactive) | 34.8% (inactive) | 59.6% (inactive) | 3.45% (active) | 19.7% (inactive) | 11.7% (inactive) | 33.3% (inactive) | 25.5% (inactive) | 29.3% (inactive) | 8.43% (active) | 17.4% (inactive)
8 | O=Nc1c(-c2c(O)[nH]c3ncccc23)[nH]c2ccccc12 | 33.9% (inactive) | 102% (inactive) | 31.2% (inactive) | 96.4% (inactive) | 67.3% (inactive) | 67.7% (inactive) | 72.3% (inactive) | 56.7% (inactive) | 44.5% (inactive) | 75.3% (inactive) | 14.7% (inactive) | 35.5% (inactive) | 72.8% (inactive) | 10.6% (inactive) | 40.3% (inactive) | 22.6% (inactive) | 12.4% (inactive) | -11.7% (active) | 64.8% (inactive) | 40.8% (inactive)
9 | O=C(Nc1ncc(Cc2ccc(Cl)c(C(F)(F)F)c2)s1)c1ccc2nnsc2c1 | 40.4% (inactive) | 57.7% (inactive) | 90.8% (inactive) | 46.2% (inactive) | 42.7% (inactive) | 38.3% (inactive) | 38.3% (inactive) | 6.95% (active) | 29.3% (inactive) | 54.7% (inactive) | 47.5% (inactive) | 39.4% (inactive) | 58.2% (inactive) | 40.9% (inactive) | 48.3% (inactive) | 43.7% (inactive) | 28.1% (inactive) | 82% (inactive) | 45.5% (inactive) | 30.9% (inactive)
10 | COc1ccc(C(=O)Nc2cccc(C3CC(=O)c4c(cc(OC)c(OC)c4OC)O3)c2)cc1 (stereo not given) | 13.3% (inactive) | 6.28% (active) | -11.4% (active) | 18.3% (inactive) | 9.47% (active) | 20.4% (inactive) | 9.7% (active) | 25.5% (inactive) | 26.1% (inactive) | 56.3% (inactive) | -11.9% (active) | 45% (inactive) | 31.2% (inactive) | 33.7% (inactive) | 40.3% (inactive) | 40.8% (inactive) | 33.3% (inactive) | -2.96% (active) | 9.44% (active) | 14.3% (inactive)
11 | CN(C)CCCC1(c2ccc(F)cc2)OCc2cc(-c3cccc4[nH]ccc34)ccc21 (stereo not given) | 7.57% (active) | -31.3% (active) | 11.4% (inactive) | 51.9% (inactive) | -24.1% (active) | 28.6% (inactive) | -84.1% (active) | 37.5% (inactive) | -92.1% (active) | -86% (active) | 74.5% (inactive) | 44.8% (inactive) | 48.3% (inactive) | -9.8% (active) | 58.5% (inactive) | 9.24% (active) | 6.71% (active) | 72% (inactive) | 16% (inactive) | -8.64% (active)
12 | Nc1c(C(=O)Nc2ccncc2)sc2nc3c(cc12)CCCCCC3 | 63.5% (inactive) | 41.9% (inactive) | 84.2% (inactive) | 84.1% (inactive) | 76.2% (inactive) | 90.3% (inactive) | 56.8% (inactive) | 89.6% (inactive) | 84.8% (inactive) | 88.6% (inactive) | 94.2% (inactive) | 89.2% (inactive) | 86.4% (inactive) | 78.4% (inactive) | 90.2% (inactive) | 108% (inactive) | 98% (inactive) | 54.8% (inactive) | 68.1% (inactive) | 70.3% (inactive)
13 | CC1(C)CC[C@]2(C(=O)O)CC[C@]3(C)C(=CC[C@@H]4[C@@]5(C)C/C(=C/O)C(=O)C(C)(C)[C@@H]5CC[C@]43C)[C@@H]2C1 | 24.4% (inactive) | 26.6% (inactive) | 95.4% (inactive) | 60.1% (inactive) | 28.3% (inactive) | 31.4% (inactive) | 67.8% (inactive) | 61.6% (inactive) | 27.4% (inactive) | 52.2% (inactive) | 104% (inactive) | 88.6% (inactive) | 65.7% (inactive) | 57.7% (inactive) | 58.1% (inactive) | 20% (inactive) | 48.6% (inactive) | 85.6% (inactive) | 16.3% (inactive) | 7.85% (active)
14 | O=C(Cn1c(-c2ccc([N+](=O)[O-])cc2)nc2ccccc21)NNC(=O)c1cccnc1 | 80.9% (inactive) | 77.2% (inactive) | 53.3% (inactive) | 86.5% (inactive) | 77.9% (inactive) | 69% (inactive) | 83.8% (inactive) | 66.2% (inactive) | 65.3% (inactive) | 108% (inactive) | 103% (inactive) | 73.2% (inactive) | 78.9% (inactive) | 65.6% (inactive) | 126% (inactive) | 84.4% (inactive) | 71.2% (inactive) | 65.1% (inactive) | 75.6% (inactive) | 79.3% (inactive)
